Laboratory results: PubChem BioAssay (NCI)
Compounds without any hit were thinned out: in the full panel of roughly 83,000, 20% have a hit.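 Method: cells in 96-well plates; compound added at one concentration; 48 h incubation; percent growth measured; values under 10 scored active.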 A number with no mark means an inactive call. Active and inactive are the calls of the source.

Key:
Assay in all cases: NCI-60 one-dose screen, 48 h (100 = growth as untreated, 0 = no growth, -100 = all killed)
Settings in all cases: 10 µM unless noted
HCT-15 colon = tested on: HCT-15 colon
HT29 colon = tested on: HT29 colon
SNB-75 CNS = tested on: SNB-75 CNS
SNB-19 CNS = tested on: SNB-19 CNS
U251 CNS = tested on: U251 CNS
PC-3 prostate = tested on: PC-3 prostate
SK-MEL-5 melanoma = tested on: SK-MEL-5 melanoma
UACC-62 melanoma = tested on: UACC-62 melanoma
LOX IMVI melanoma = tested on: LOX IMVI melanoma
SK-MEL-28 melanoma = tested on: SK-MEL-28 melanoma

SMILES | growth (HCT-15 colon) | growth (HT29 colon) | growth (SNB-75 CNS) | growth (SNB-19 CNS) | growth (U251 CNS) | growth (PC-3 prostate) | growth (SK-MEL-5 melanoma) | growth (UACC-62 melanoma) | growth (LOX IMVI melanoma) | growth (SK-MEL-28 melanoma)
CCC[S@](=O)c1ccc2nc(NC(=O)OC)[nH]c2c1 | 98.9% | 79.2% | 86.2% | 95.2% | 89.1% | 89.8% | 98.7% | 89.8% | 96.5% | 107%
O=C1C(Cl)=C(NCCCN(CCCNC2=C(Cl)C(=O)c3ccccc3C2=O)C2=C(Cl)C(=O)c3ccccc3C2=O)C(=O)c2ccccc21 | 37.1% | 12.4% | 104% | 72.9% | 37.4% | 47% | -59.1% (active) | 17.9% | 10.8% | 71.7%
CC(=O)c1ccc(NC(=O)CSc2nnc(-c3cc(-c4ccc(Cl)cc4)nc4ccccc34)o2)cc1 | 76.9% | 84.3% | 82.7% | 78% | 28.6% | 79.5% | 90.5% | 95.7% | 46.1% | 107%
COc1ccc(C(C)c2cc(OC)c(OC)c(OC)c2)cc1 (stereo not given) | 18% | 4.2% (active) | 38.2% | 34.1% | 18% | 24.5% | -31.5% (active) | 28.1% | 26.1% | 61.1%
C#C[C@@]1(O)[C@@H](CO)O[C@@H](n2cc(Cl)c3c(N)ncnc32)[C@@H]1O | 1.65% (active) | 5.79% (active) | -42.4% (active) | 2.86% (active) | -6.87% (active) | -17.3% (active) | -61% (active) | -54.2% (active) | -72.5% (active) | 42.6%
CCOC(=O)/C(=C/c1c(-c2ccccc2)[nH]c2ccccc12)C(=O)c1ccc(Cl)cc1 | 21.2% | 44% | 35% | 79.4% | 50.5% | 12.5% | 53.4% | 43.5% | 44.3% | 75.6%
COc1cc(NC(=O)c2cc(O)c(C/C=C(\C)CCC=C(C)C)c(O)c2)cc2c1O[C@]1(C)CC[C@@H](O)C(C)(C)[C@H]1C2 | 10.4% | 2.06% (active) | 0.372% (active) | 8.74% (active) | 0.579% (active) | 13.1% | -68.2% (active) | -4.89% (active) | -65.8% (active) | 8.85% (active)
Nc1cccc(C(=O)Nc2ccc3c(O)c(N=Nc4ccc(N=Nc5ccc(S(=O)(=O)O)cc5)cc4)c(S(=O)(=O)O)cc3c2)c1 | 108% | 99.1% | 87.9% | 106% | 109% | 91.9% | 104% | 97.4% | 101% | 107%
COc1ccc2nc(-c3ccc(OC)c(OC)c3)cc(-c3nnc(SCC(=O)Nc4ccc(C(C)=O)cc4)o3)c2c1 | 100% | 105% | 91.6% | 101% | 97.7% | 95% | 94.1% | 102% | 102% | 113%
CC(=O)Nc1c(C(=O)Nc2ccccc2)sc2nc3c(cc12)C(OC(C)=O)CCC3 (stereo not given) | 99.7% | 104% | 88.2% | 95.8% | 94.8% | 89% | 82.5% | 59% | 92.2% | 88.9%
COc1cc(-c2csc(NC(=O)Nc3ccc(C(F)(F)F)cc3)n2)cc(OC)c1OC | 10.6% | 3.06% (active) | -12.1% (active) | 14.1% | 6.12% (active) | 3.3% (active) | -54.7% (active) | -0.579% (active) | 4.24% (active) | 16.3%
Nc1c(C(=O)Nc2cccc3ccccc23)sc2nc3c(cc12)CCCCC3 | 28.6% | 19.1% | 19.4% | 27.2% | 16.8% | 34.1% | 37.1% | 38% | 38.4% | 71.7%
c1ccc(-c2cn3ccnc3c(-c3ccc4c(c3)ncn4C3CCCCC3)n2)cc1 | 80.9% | 90.8% | 94.4% | 98.3% | 95.6% | 86.5% | 94.3% | 98% | 95.1% | 111%
